Among the data in PubChem BioAssay AID2284094 (EPA ToxCast) are AC50 values, retold here.

Active and inactive are the calls of the source. How the source made its calls: active means hit-call score of the fitted dose curve at least 0.9, where 1 is the maximum; inactive means score below 0.9.

Sequence of human VHR Phosphatase, DUSP3 (gene 1845) (P51452 whole entry, looked up): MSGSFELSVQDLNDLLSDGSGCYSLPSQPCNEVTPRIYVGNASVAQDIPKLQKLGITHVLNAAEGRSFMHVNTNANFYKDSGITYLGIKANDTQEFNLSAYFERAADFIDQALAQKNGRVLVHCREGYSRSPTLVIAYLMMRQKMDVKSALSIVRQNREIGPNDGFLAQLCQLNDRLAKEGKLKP

This experiment addresses human VHR Phosphatase, DUSP3 (gene 1845) (UniProt P51452). The experiment can be described thus: ERF_FR_ENZ_hDUSP3: Eurofins (ERF) Enzymatic Assay for human VHR Phosphatase. The protocol:
ERF_FR_ENZ_hDUSP3 is a biochemical, single-readout assay that uses extracted gene-proteins in a cell-free assay. Measurements were taken 0.5 hour after chemical dosing in a 96-well plate. See VHR Human Phosphatase Enzymatic Assay, PhosphataseProfiler.ERF_FR_ENZ_hDUSP3 is an assay component calculated from the ERF_FR_ENZ_hDUSP3 assay. It is designed to measure enzyme activity using a type of enzyme reporter as detected by fluorescence intensity with spectrophotometry technology.Data from the assay component ERF_FR_ENZ_hDUSP3 was analyzed at the assay endpoint, ERF_FR_ENZ_hDUSP3, in the positive analysis fitting direction relative to DMSO as the negative control and baseline of activity. Using a type of enzyme reporter, loss-of-signal activity can be used to understand changes in enzymatic activity as they relate to gene DUSP3. To generalize the intended target to other relatable targets, this assay endpoint is annotated to the […].
Human recombinant protein phosphatase VHR expressed in E. coli is used. Test compound and/or vehicle is preincubated with 0.2 mU/ml enzyme for 15 minutes at 37C in modified HEPES buffer pH 7.2. The reaction is initiated by addition of 100 uM DiFMUP for 60 minutes. Determination of the amount of DiFMU formed is read spectrofluorimetrically at 358 nm/450 nm. Compounds are screened at 10 uM.
With `O=C(/C=C/c1ccc(O)cc1)CC(=O)/C=C/c1ccc(O)cc1`, the AC50 was 1.01 nM (active).
